{"source": "PubChem BioAssay AID449762", "about": "(Southern Research Specialized Biocontainment Screening …, 2010)", "note": "Among all 330,000 compounds or so, about 1,900 (0.58%) were called active. Roughly 4% stayed inconclusive and do not appear here. No stated cut-off is given here; in the data, inconclusive means inhibition above about 70% without an active follow-up result; inactive means below that. Only a sample is shown. Results with a measured potency or affinity are listed apart.", "data": [{"assay": "M. tuberculosis growth inhibition, HTS (AID 449762);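 further: bacterial growth assessed after seven days of incubation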", "settings": "M. tuberculosis H37Rv growth inhibition, 7H9 media; at 25 µM; stronger effect = higher value", "values": [{"molecule": "c1ccc(Nc2nc(N3CCCC3)nc(N3CCCC3)n2)cc1", "inhibition": "17.2% (inactive)"}, {"molecule": "c1ccc(Nc2nc(N3CCCCC3)nc(N3CCCCC3)n2)cc1", "inhibition": "4.61% (inactive)"}, {"molecule": "O=C(CSc1nc2ccccc2o1)N1CCOCC1", "inhibition": "-2.89% (inactive)"}, {"molecule": "Cc1c(NC(=O)C(c2ccccc2)c2ccccc2)cccc1C(=O)O", "inhibition": "0.47% (inactive)"}, {"molecule": "O=C(NC1CCCC1)C(c1ccc(F)cc1)N(Cc1ccc(F)cc1)C(=O)CCl", "note": "(configuration not stated)", "inhibition": "0.54% (inactive)"}, {"molecule": "CCOC(=O)c1c(CC(C)C)csc1NC(C)=O", "inhibition": "-1.62% (inactive)"}, {"molecule": "CCOC(=O)c1c(CC(C)C)csc1NC(=O)C(C)C", "inhibition": "1.18% (inactive)"}, {"molecule": "Cc1cccc(NC(=O)c2ccc(S(=O)(=O)N3CCCCC3C)cc2)n1", "note": "(configuration not stated)", "inhibition": "8.6% (inactive)"}, {"molecule": "O=c1[nH]c2ccccc2nc1/C=C(\\O)C1CC1", "inhibition": "-0.58% (inactive)"}, {"molecule": "O=C(C1CCN(S(=O)(=O)c2cccc3cccnc23)CC1)N1CCN(C2CCCC2)CC1", "inhibition": "-2.61% (inactive)"}, {"molecule": "CC(NCc1ccc(N(C)C)cc1)C1CC2CCC1C2", "note": "(configuration not stated)", "inhibition": "0.02% (inactive)"}, {"molecule": "c1cc(CNC2C3CC4CC(C3)CC2C4)ccn1", "note": "(configuration not stated)", "inhibition": "10.3% (inactive)"}, {"molecule": "CNC(=O)c1ccc(NC(=O)Nc2ccccc2)cc1", "inhibition": "-1.42% (inactive)"}, {"molecule": "Cc1occc1-c1nnc(SCC(=O)NCCc2ccccc2)n1Cc1ccccc1", "inhibition": "1.99% (inactive)"}, {"molecule": "Cc1occc1-c1nnc(SCC(=O)Nc2ccccn2)o1", "inhibition": "36.7% (inactive)"}, {"molecule": "CC(C)(C)c1ccc(-c2nnc(SCC(=O)NC3CCS(=O)(=O)C3)n2N)cc1", "note": "(configuration not stated)", "inhibition": "1.59% (inactive)"}, {"molecule": "COc1cc(CC(=O)OCC(=O)Nc2ccc3c(c2)OCO3)cc(OC)c1OC", "inhibition": "0.09% (inactive)"}, {"molecule": "COc1ccc(C2=NOC(Cn3nc(C(=O)O)cc3-c3ccccc3)C2)cc1", "note": "(configuration not stated)", "inhibition": "-10.9% (inactive)"}, {"molecule": "O=C(Cn1ccc2ccccc2c1=O)NCCC(=O)N1CCN(c2ccccc2)CC1", "inhibition": "2.9% (inactive)"}, {"molecule": "O=C(CSc1nc(=O)n(CCCN2CCOCC2)c2c1CCCC2)Nc1ccc(F)cc1", "inhibition": "-5.62% (inactive)"}, {"molecule": "Cc1cccc(C)c1NC(=O)N1CCCCCCC1", "inhibition": "-5.98% (inactive)"}, {"molecule": "C#CCOCCOCCOCCNc1nc(N2CCN(C(=O)CCCCCCCCCCNC(=O)[C@H](CCCCN)n3cc(CCO)nn3)CC2)nc(N2CCN(C(=O)CCCCCCCCCCNC(=O)[C@H](CCCCN)n3cc(CCCC(=O)O)nn3)CC2)n1", "inhibition": "24.8% (inactive)"}, {"molecule": "C#CCOCCOCCOCCNc1nc(N2CCN(C(=O)CCCCCCCCCCNC(=O)[C@H](CCCCN)n3cc(CCCC(=O)O)nn3)CC2)nc(N2CCN(C(=O)CCCCCCCCCCNC(=O)[C@H](CCCCN)n3cc(CCCC(=O)O)nn3)CC2)n1", "inhibition": "-1.93% (inactive)"}, {"molecule": "CC(C)CNC(=O)COC(=O)C1c2ccccc2Oc2ccccc21", "inhibition": "9.4% (inactive)"}, {"molecule": "N#CCC(=O)Nc1ccc(C(=O)OCC(=O)c2ccc3c(c2)OCCO3)cc1", "inhibition": "-4.26% (inactive)"}, {"molecule": "CCC(C(=O)Nc1ccc(OC)c(Cl)c1)c1ccccc1", "note": "(configuration not stated)", "inhibition": "-3.28% (inactive)"}, {"molecule": "O=C(CSc1ccc(-c2cccnc2)nn1)Nc1ccc(Br)cc1", "inhibition": "-0.4% (inactive)"}, {"molecule": "Cc1nonc1OCCNCCNc1ccc([N+](=O)[O-])cc1Cl", "inhibition": "10.9% (inactive)"}, {"molecule": "COc1ccc(NC(=O)CN2CCN(CC(=O)Nc3ccc4c(c3)OCO4)CC2)cc1", "inhibition": "-4.59% (inactive)"}, {"molecule": "COc1ccccc1NC(=O)CN1CCN(CC(=O)Nc2ccc(OC)c(OC)c2)CC1", "inhibition": "-1.32% (inactive)"}, {"molecule": "CCOC(=O)c1c(C=O)c2ccccc2n1Cc1ccccc1F", "inhibition": "0.55% (inactive)"}, {"molecule": "N#CC1=C(N)Oc2n[nH]c(-c3cccs3)c2C1c1ccccc1C(=O)O", "note": "(configuration not stated)", "inhibition": "-1.81% (inactive)"}, {"molecule": "CCN(CC)C(=O)CC(c1ccc(OC)cc1)c1c(O)cc(OC)cc1OC", "note": "(configuration not stated)", "inhibition": "-3.84% (inactive)"}, {"molecule": "CCN(C(=O)COC(=O)c1[nH]c(=O)[nH]c(=O)c1N)c1ccccc1", "inhibition": "-1.59% (inactive)"}, {"molecule": "C(=N\\Nc1nc(Nc2ccccc2)nc(Nc2ccccc2)n1)/c1ccncc1", "inhibition": "0.63% (inactive)"}, {"molecule": "C(=N\\Nc1nc(Nc2ccccc2)nc(Nc2ccccc2)n1)/c1cccnc1", "inhibition": "11.1% (inactive)"}, {"molecule": "CC(=O)c1c(O)cc(C)n(-c2ccc(F)cc2)c1=O", "inhibition": "-1.89% (inactive)"}, {"molecule": "Cc1ccccc1NC(=S)N1CCCC(c2nc3ccccc3[nH]2)C1", "note": "(configuration not stated)", "inhibition": "0% (inactive)"}, {"molecule": "Cc1[nH]n(S(=O)(=O)c2ccccc2)c(=O)c1N=Nc1cccc(Cl)c1", "inhibition": "0.21% (inactive)"}, {"molecule": "Cc1[nH][nH]c(=O)c1N=Nc1ccccc1Cl", "inhibition": "-0.87% (inactive)"}, {"molecule": "COc1cccc(CNC(=O)Cn2ccc([N+](=O)[O-])n2)c1", "inhibition": "-0.85% (inactive)"}, {"molecule": "CCC(=O)Nc1ccc2c(c1)nc(CCNC(=O)c1ccco1)n2C", "inhibition": "2.89% (inactive)"}, {"molecule": "CS(=O)(=O)c1ccc2nc(NC(=O)c3ccc(NS(=O)(=O)c4ccc(F)c(F)c4)cc3)sc2c1", "inhibition": "-0.5% (inactive)"}, {"molecule": "CS(=O)(=O)c1ccc2nc(NC(=O)c3cccc(NS(=O)(=O)c4ccc(F)c(F)c4)c3)sc2c1", "inhibition": "60.6% (inactive)"}, {"molecule": "CCN(CC)S(=O)(=O)c1ccc(N2CCOCC2)c(NS(=O)(=O)c2ccc(C(C)C)cc2)c1", "inhibition": "-4.72% (inactive)"}, {"molecule": "Cc1ccc([C@@H]2CC=C(C(=O)O)[C@H](c3ccc(F)cc3)N2S(=O)(=O)c2ccccc2C)cc1", "inhibition": "0.59% (inactive)"}, {"molecule": "O=C1CCCC(=O)N1c1ccc(F)cc1", "inhibition": "-3.22% (inactive)"}, {"molecule": "CCCCN1C(=O)c2ccc(C(=O)Nc3cccnc3)cc2C1=O", "inhibition": "48.5% (inactive)"}, {"molecule": "CC1=C(/C=C/C(C)=C/C=C/C(C)=C/C(=O)O)C(C)(C)CCC1", "inhibition": "26.5% (inactive)"}, {"molecule": "CC1=C(/C=C/C(C)=C/C=C/C(C)=C\\C(=O)O)C(C)(C)CCC1", "inhibition": "69.3% (inactive)"}, {"molecule": "O=c1cc(C23CC4CC(CC(C4)C2)C3)[nH][nH]1", "inhibition": "4.36% (inactive)"}, {"molecule": "N#Cc1ccc(C23CC4CC(CC(C4)C2)C3)[nH]c1=O", "inhibition": "12.1% (inactive)"}, {"molecule": "Cc1cnc(CN(C)C(=O)CC2C(=O)NCCN2CCCc2ccccc2)[nH]1", "note": "(configuration not stated)", "inhibition": "-8.51% (inactive)"}, {"molecule": "Cc1nn(C(C)C(=O)NCc2ccccc2F)c(=O)c2nn(-c3ccccc3)c(C)c12", "note": "(configuration not stated)", "inhibition": "0.01% (inactive)"}, {"molecule": "CCN1C(=O)[C@H]2[C@@H](c3ccc(-c4ccc(Cl)c(Cl)c4)cc3)N[C@@](Cc3ccccc3)(C(=O)OC)[C@H]2C1=O", "inhibition": "4.89% (inactive)"}, {"molecule": "COc1ccccc1N1CCN(CC(=O)Nc2nccs2)CC1", "inhibition": "6.27% (inactive)"}, {"molecule": "Cc1ccccc1N1CCN(CC(=O)Nc2nccs2)CC1", "inhibition": "6.57% (inactive)"}, {"molecule": "O=C(CC(=O)NC1CCCCC1)N/N=C/c1ccccc1F", "inhibition": "7.41% (inactive)"}, {"molecule": "CCOC(=O)CNC(=O)c1cnc(Nc2ccccc2OC)c2ccccc12", "inhibition": "2.72% (inactive)"}, {"molecule": "O=C(O)Cc1c(-c2ccccc2Cl)c2cc(Br)ccc2[nH]c1=O", "inhibition": "0.9% (inactive)"}, {"molecule": "N#Cc1ccc(-c2csc(NNC(=O)c3ccccc3)n2)cc1", "inhibition": "1.66% (inactive)"}, {"molecule": "O=C(NNc1nc(-c2ccc(F)cc2)cs1)c1ccccc1", "inhibition": "1.95% (inactive)"}, {"molecule": "Cc1cc(C)c(C#N)c(SCCS(=O)(=O)c2ccc(C(C)(C)C)cc2)n1", "inhibition": "1.43% (inactive)"}, {"molecule": "CCC(=O)CCC(=O)c1ccc2ccccc2c1", "inhibition": "9.13% (inactive)"}, {"molecule": "O=C1C=C(O)c2c(O)cccc2C1=O", "inhibition": "-6.54% (inactive)"}, {"molecule": "COc1cccc2c1C(=O)C=C(C)C2=O", "inhibition": "-8.66% (inactive)"}, {"molecule": "CC(=O)NC12CC3CC(C1)CC(C(=O)Nc1c(C)n(C)n(-c4ccccc4)c1=O)(C3)C2", "inhibition": "-13% (inactive)"}, {"molecule": "COc1ccc(NC(=O)CSc2nnnn2-c2ccc(F)cc2)cc1", "inhibition": "-7.12% (inactive)"}, {"molecule": "C[C@@]12C(=O)N(CCO)CC(=O)N1[C@H](/C=C/c1ccccc1)[C@@H]1C(=O)N(c3ccccc3)C(=O)[C@@H]12", "inhibition": "-1.57% (inactive)"}, {"molecule": "CC1(C)CN(c2cccc(C#N)c2)C1=O", "inhibition": "-3.52% (inactive)"}, {"molecule": "CC(=O)OCC1(C)CN(c2ccccc2)N(C(=O)c2ccc(F)cc2)C1=O", "note": "(configuration not stated)", "inhibition": "37.7% (inactive)"}, {"molecule": "COc1cccc(CN(C(=O)c2ccccc2Br)C2CCS(=O)(=O)C2)c1", "note": "(configuration not stated)", "inhibition": "-0.47% (inactive)"}, {"molecule": "CC1(C)CC(=O)C2=C(C1)NC(Nc1nc3ccccc3o1)=NC21CCCC1", "inhibition": "-11% (inactive)"}, {"molecule": "CC1(C)CC(=O)C2=C(C1)NC(Nc1nc3ccccc3o1)=NC21CCCCC1", "inhibition": "-1.05% (inactive)"}, {"molecule": "O=C(CN1C(=O)c2ccccc2S1(=O)=O)NC1CC2CCC1C2", "note": "(configuration not stated)", "inhibition": "-4.11% (inactive)"}, {"molecule": "CN1CCN(c2ccc(NC(=O)CN3CCOCC3)cc2F)CC1", "inhibition": "-4.73% (inactive)"}, {"molecule": "CC(C)CNC(=S)NC(=O)c1ccc([N+](=O)[O-])cc1", "inhibition": "11.6% (inactive)"}, {"molecule": "C=CCNC(=S)NC(=O)c1csc([N+](=O)[O-])c1", "inhibition": "18.2% (inactive)"}, {"molecule": "CCn1c(SCC(=O)N/N=C/c2ccccc2OCC(=O)O)nnc1-c1ccc(OC)cc1", "inhibition": "1.34% (inactive)"}, {"molecule": "Oc1ccc(CN2CCN(Cc3ccccc3)CC2)c2cccnc12", "inhibition": "14.4% (inactive)"}, {"molecule": "OCc1ccc(O)c2ncccc12", "inhibition": "52.4% (inactive)"}, {"molecule": "Oc1ccc(CN2CCCc3ccccc32)c2cccnc12", "inhibition": "-5.25% (inactive)"}, {"molecule": "Cc1ccccc1NCc1ccc(O)c2ncccc12", "inhibition": "2.36% (inactive)"}, {"molecule": "Cc1cccc(NCc2ccc(O)c3ncccc23)c1", "inhibition": "14.1% (inactive)"}, {"molecule": "Oc1ccc(CNc2ccc(F)cc2)c2cccnc12", "inhibition": "-1.78% (inactive)"}, {"molecule": "Cc1cccnc1NCc1ccc(O)c2ncccc12", "inhibition": "51.8% (inactive)"}, {"molecule": "Oc1ccc(CNc2ccccc2)c2cccnc12", "inhibition": "-3.76% (inactive)"}, {"molecule": "COc1ccc(S(=O)(=O)N(Cc2ccc(OC)c(OC)c2)Cc2ccco2)cc1", "inhibition": "12.4% (inactive)"}, {"molecule": "O=C1NNC(=O)C1c1ccccc1", "inhibition": "0.86% (inactive)"}, {"molecule": "COc1cccc(C2[C@H](C)C3(CCN2C)OCCO3)c1", "note": "(some centres not stated)", "inhibition": "1.26% (inactive)"}, {"molecule": "C=CCN(C(=O)c1csnn1)C(C(=O)NCc1ccccc1)c1ccccc1F", "note": "(configuration not stated)", "inhibition": "5.11% (inactive)"}, {"molecule": "COc1ccc(NC(=S)N2CCC(c3ccccc3)C2)cc1", "note": "(configuration not stated)", "inhibition": "0.04% (inactive)"}]}]}
